# From paper PMC8384837, “Expanding the binding specificity for RNA recognition by a PUF domain”
# Substitutions are numbered along the chain they refer to.
# Assays:
# Test in all cases: yeast three-hybrid, YBZ-1, SC-Leu-His + 0.5 mM 3-AT, 4 days
# Conditions in all cases: tags: N-Gal4 AD-HA kept; label: inside an RPR1-promoter hybrid RNA with tandem MS2 sites; ssRNA
# PUM1 PUF domain R3-YWT = PUM1 PUF domain R3-YWT (Homo sapiens, UniProt Q14671 828-1176, C935Y;R936W;Q939T)
# How it was run: (§1)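 The interaction score is the logarithmic change in variant frequency from input to selection. It uses log2, with a pseudocount of 1 for absent variants, and frequencies came from PCR-amplified, Illumina-sequenced repeat regions. The libraries were Pumilio-1 PUF domains randomized at the three base-contacting residues per repeat, co-expressed with matching RNA elements in strain YBZ-1 (LexA–MS2 coat fusion, HIS3 reporter). Plating lasted four days on SC-Leu (input) or SC-Leu-His + 0.5 mM 3-AT (selection).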
# PUM1 PUF domain R5-DRL = PUM1 PUF domain R5-DRL (Homo sapiens, UniProt Q14671 828-1176, C1007D;Q1011L)
# How it was run: as §1
# PUM1 PUF domain R5-SKQ = PUM1 PUF domain R5-SKQ (Homo sapiens, UniProt Q14671 828-1176, C1007S;R1008K)
# How it was run: as §1
# PUM1 PUF domain R5-ERG = PUM1 PUF domain R5-ERG (Homo sapiens, UniProt Q14671 828-1176, C1007E;Q1011G)
# How it was run: as §1
# PUM1 PUF domain R3-FRG = PUM1 PUF domain R3-FRG (Homo sapiens, UniProt Q14671 828-1176, C935F;Q939G)
# How it was run: as §1
# PUM1 PUF domain R3-IRV = PUM1 PUF domain R3-IRV (Homo sapiens, UniProt Q14671 828-1176, C935I;Q939V)
# How it was run: as §1
# PUM1 PUF domain R1-RLE = PUM1 PUF domain R1-RLE (Homo sapiens, UniProt Q14671 828-1176, S863R;R864L;Q867E)
# How it was run: as §1
# PUM1 PUF domain R1-QRS = PUM1 PUF domain R1-QRS (Homo sapiens, UniProt Q14671 828-1176, S863Q;Q867S)
# How it was run: as §1
# PUM1 PUF domain R6-CFE = biological target: T1, PUM1 PUF domain R6-CFE (Homo sapiens, UniProt Q14671 828-1176, N1043C;Y1044F;Q1047E)
# T1 sequence: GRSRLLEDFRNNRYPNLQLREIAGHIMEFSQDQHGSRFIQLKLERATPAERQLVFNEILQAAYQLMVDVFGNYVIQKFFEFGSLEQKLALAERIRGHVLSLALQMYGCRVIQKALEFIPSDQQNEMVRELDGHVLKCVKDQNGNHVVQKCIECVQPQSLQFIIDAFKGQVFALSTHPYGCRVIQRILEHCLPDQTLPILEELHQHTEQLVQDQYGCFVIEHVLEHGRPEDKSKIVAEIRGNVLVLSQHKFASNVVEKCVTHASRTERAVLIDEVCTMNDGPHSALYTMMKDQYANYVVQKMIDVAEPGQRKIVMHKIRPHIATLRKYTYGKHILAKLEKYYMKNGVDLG
# How it was run: as §1
# PUM1 PUF domain R4-SRV = PUM1 PUF domain R4-SRV (Homo sapiens, UniProt Q14671 828-1176, N971S;H972R;Q975V)
# How it was run: as §1
# PUM1 PUF domain R4-FGA = PUM1 PUF domain R4-FGA (Homo sapiens, UniProt Q14671 828-1176, N971F;H972G;Q975A)
# How it was run: as §1
# PUM1 PUF domain R5-KYK = PUM1 PUF domain R5-KYK (Homo sapiens, UniProt Q14671 828-1176, C1007K;R1008Y;Q1011K)
# How it was run: as §1
# PUM1 PUF domain R8-HYC = PUM1 PUF domain R8-HYC (Homo sapiens, UniProt Q14671 828-1176, N1122H;Q1126C)
# How it was run: as §1
# PUM1 PUF domain R5-LHV = PUM1 PUF domain R5-LHV (Homo sapiens, UniProt Q14671 828-1176, C1007L;R1008H;Q1011V)
# How it was run: as §1
# PUM1 PUF domain R5-PRC = PUM1 PUF domain R5-PRC (Homo sapiens, UniProt Q14671 828-1176, C1007P;Q1011C)
# How it was run: as §1
# PUM1 PUF domain R6-AFQ = biological target: T2, PUM1 PUF domain R6-AFQ (Homo sapiens, UniProt Q14671 828-1176, N1043A;Y1044F)
# T2 sequence: T1 sequence with C216A, E220Q
# How it was run: as §1
# Sequence of PUM1 PUF domain R5-DRL (Q14671 828-1176 C1007D/Q1011L): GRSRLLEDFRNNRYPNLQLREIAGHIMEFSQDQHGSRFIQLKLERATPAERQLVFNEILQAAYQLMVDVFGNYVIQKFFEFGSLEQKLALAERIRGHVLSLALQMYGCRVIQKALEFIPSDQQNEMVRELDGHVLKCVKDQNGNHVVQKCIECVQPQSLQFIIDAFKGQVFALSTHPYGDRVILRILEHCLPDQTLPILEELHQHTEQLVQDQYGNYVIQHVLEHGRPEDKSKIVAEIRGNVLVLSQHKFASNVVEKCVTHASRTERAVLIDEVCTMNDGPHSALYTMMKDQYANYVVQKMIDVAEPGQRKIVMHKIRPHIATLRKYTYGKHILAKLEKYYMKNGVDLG
# Sequence of PUM1 PUF domain R5-ERG (Q14671 828-1176 C1007E/Q1011G): as the sequence (Q14671 828-1176 C1007D/Q1011L) above, with D180E, L184G counted along it
# Sequence of PUM1 PUF domain R3-YWT (Q14671 828-1176 C935Y/R936W/Q939T): as the sequence (Q14671 828-1176 C1007D/Q1011L) above, with C108Y, R109W, Q112T, D180C, L184Q counted along it
# Sequence of PUM1 PUF domain R1-RLE (Q14671 828-1176 S863R/R864L/Q867E): as the sequence (Q14671 828-1176 C1007D/Q1011L) above, with S36R, R37L, Q40E, D180C, L184Q counted along it
# Sequence of PUM1 PUF domain R8-HYC (Q14671 828-1176 N1122H/Q1126C): as the sequence (Q14671 828-1176 C1007D/Q1011L) above, with D180C, L184Q, N295H, Q299C counted along it
# Sequence of PUM1 PUF domain R5-KYK (Q14671 828-1176 C1007K/R1008Y/Q1011K): as the sequence (Q14671 828-1176 C1007D/Q1011L) above, with D180K, R181Y, L184K counted along it
# Sequence of PUM1 PUF domain R5-SKQ (Q14671 828-1176 C1007S/R1008K): as the sequence (Q14671 828-1176 C1007D/Q1011L) above, with D180S, R181K, L184Q counted along it
sequence,measurement,setting,value
GGCUAGAACUAGUGGAUCCCCCGGCGCCCGGCGGCUCGAGCCCGGGUAAGUGUAAUUAGUCUGCAUGCCGCCGGGCGCCAUGCCUGCAGGUCGACUCUAGAAAACAUG,binding signal,PUM1 PUF domain R3-YWT,2.71 log2 enrichment (interaction score)
GGCUAGAACUAGUGGAUCCCCCGGCGCCCGGCGGCUCGAGCCCGGGUAAGUGUGAAUAGUCUGCAUGCCGCCGGGCGCCAUGCCUGCAGGUCGACUCUAGAAAACAUG,binding signal,PUM1 PUF domain R5-DRL,1.6 log2 enrichment (interaction score)
same,binding signal,PUM1 PUF domain R5-SKQ,2.39 log2 enrichment (interaction score)
same,binding signal,PUM1 PUF domain R5-ERG,1.54 log2 enrichment (interaction score)
GGCUAGAACUAGUGGAUCCCCCGGCGCCCGGCGGCUCGAGCCCGGGUAAGUGUAAGUAGUCUGCAUGCCGCCGGGCGCCAUGCCUGCAGGUCGACUCUAGAAAACAUG,binding signal,PUM1 PUF domain R3-FRG,5.59 log2 enrichment (interaction score)
same,binding signal,PUM1 PUF domain R3-IRV,1.69 log2 enrichment (interaction score)
GGCUAGAACUAGUGGAUCCCCCGGCGCCCGGCGGCUCGAGCCCGGGUAAGUGUAAAUUGUCUGCAUGCCGCCGGGCGCCAUGCCUGCAGGUCGACUCUAGAAAACAUG,binding signal,PUM1 PUF domain R1-RLE,2.88 log2 enrichment (interaction score)
same,binding signal,PUM1 PUF domain R1-QRS,2.7 log2 enrichment (interaction score)
GGCUAGAACUAGUGGAUCCCCCGGCGCCCGGCGGCUCGAGCCCGGGUAAGUGAAAAUAGUCUGCAUGCCGCCGGGCGCCAUGCCUGCAGGUCGACUCUAGAAAACAUG,binding signal,PUM1 PUF domain R6-CFE,6.12 log2 enrichment (interaction score)
GGCUAGAACUAGUGGAUCCCCCGGCGCCCGGCGGCUCGAGCCCGGGUAAGUGUACAUAGUCUGCAUGCCGCCGGGCGCCAUGCCUGCAGGUCGACUCUAGAAAACAUG,binding signal,PUM1 PUF domain R4-SRV,0.98 log2 enrichment (interaction score)
same,binding signal,PUM1 PUF domain R4-FGA,3.23 log2 enrichment (interaction score)
GGCUAGAACUAGUGGAUCCCCCGGCGCCCGGCGGCUCGAGCCCGGGUAAGUGUAAAUAGUCUGCAUGCCGCCGGGCGCCAUGCCUGCAGGUCGACUCUAGAAAACAUG,binding signal,PUM1 PUF domain R5-DRL,2.34 log2 enrichment (interaction score)
same,binding signal,PUM1 PUF domain R5-KYK,2.74 log2 enrichment (interaction score)
same,binding signal,PUM1 PUF domain R8-HYC,3.69 log2 enrichment (interaction score)
same,binding signal,PUM1 PUF domain R5-ERG,3.47 log2 enrichment (interaction score)
same,binding signal,PUM1 PUF domain R5-LHV,3.57 log2 enrichment (interaction score)
same,binding signal,PUM1 PUF domain R4-SRV,3.51 log2 enrichment (interaction score)
same,binding signal,PUM1 PUF domain R5-PRC,4.13 log2 enrichment (interaction score)
same,binding signal,PUM1 PUF domain R3-IRV,2.93 log2 enrichment (interaction score)
same,binding signal,PUM1 PUF domain R6-AFQ,3.75 log2 enrichment (interaction score)
same,binding signal,PUM1 PUF domain R4-FGA,1.37 log2 enrichment (interaction score)
